Bioassay records (PubChem BioAssay)
An excerpt weighted towards active compounds, which were near 2.1% of everything screened.
KKLEB cytotox: counter-screen for CF NF-kB inhibitors: cytotoxicity | hit rate 0.36% among 360,000 | KKLEB CF airway cells viability, ATPlite luminescence, overnight; stronger effect = lower value; cells stimulated with P. aeruginosa culture filtrate | AID 602141 | activity change (cytotoxicity), % at 5 µM;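 active = corrected activity change at or below -50% at 5 µM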
CF NFkB inh: inhibitors of cystic fibrosis induced NF-kB; hit rate 0.86% among 360,000; inhibition, % at 5 µM; KKLEB NF-kB-GFP reporter, PAF-induced, GFP fluorescence overnight;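 active = at least 50% inhibition at 5 µM, scaled per plate between neutral and stimulator controls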;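 note: PAF is a Pseudomonas aeruginosa culture filtrate used as stimulus; plate controls were PAF-stimulated DMSO wells for no effect and unstimulated DMSO wells for full effect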
EWS-Fli block: EWS/Fli transcriptional activity inhibition. A673 NR0B1-luciferase reporter, viability-normalised. inhibition, % at 12.6 µM. hit rate 0.67% among 350,000;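 active = mean inhibition of at least 50% after viability correction, with every replicate also passing that limit; inconclusive = mean reaches 50% but only one of two replicates passes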;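 note: firefly luciferase signal divided by Alamar Blue viability fluorescence both relative to DMSO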
PAX8 inh HTS: PAX8 transcriptional activity inhibition. RMG-I TPO-luciferase reporter, SteadyGlo, 24 h. AID 652154. inhibition, % at 12.6 µM. hit rate 1.2% among 360,000;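 active = mean replicate inhibition at least 60% with every replicate also reaching 60%; inconclusive = only one of the two criteria is met; inactive = mean below 60% and not all replicates reaching 60%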;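 note: luciferase light reporting Pax8 driven TPO promoter activity; plate controls were median of neutral control wells for no effect and mitoxantrone controls for full effect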
HIF-2a block: blocks HIF-2a reporter activity. 786-0 RCC cells HIF-2a reporter, luciferase luminescence, overnight. inhibition, % at 18.8 µM. hit rate 0.72% among 360,000;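 active = inhibition of the luminescence signal of 40% or more relative to plate controls, in a single-dose primary screen at 18.75 µM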
Mdm2 MdmX conf: Mdm2/MdmX (human) interaction inhibition, confirmed; shares compounds with HIF-2a block; SaOS-2 split-luciferase Mdm2/MdmX complementation, luminescence; inhibition, % at 8 µM; hit rate 99% among 740;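 active = mean inhibition of the luminescence signal across two replicates at or above 26 percent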
Target sequence (O15151 whole entry, looked up): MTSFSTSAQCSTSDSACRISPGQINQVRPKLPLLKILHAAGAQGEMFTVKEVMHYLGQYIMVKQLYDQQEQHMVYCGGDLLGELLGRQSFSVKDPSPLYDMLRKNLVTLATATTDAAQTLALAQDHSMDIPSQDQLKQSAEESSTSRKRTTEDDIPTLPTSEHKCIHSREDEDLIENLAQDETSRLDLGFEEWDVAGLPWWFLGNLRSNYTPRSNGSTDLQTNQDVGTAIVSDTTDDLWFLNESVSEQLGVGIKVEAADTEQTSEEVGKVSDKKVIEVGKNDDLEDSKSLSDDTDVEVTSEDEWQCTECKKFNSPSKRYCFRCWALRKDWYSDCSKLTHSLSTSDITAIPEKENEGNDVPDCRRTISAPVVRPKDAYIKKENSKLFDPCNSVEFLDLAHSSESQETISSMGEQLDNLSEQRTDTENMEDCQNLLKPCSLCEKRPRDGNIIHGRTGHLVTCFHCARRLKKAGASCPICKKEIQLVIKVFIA
Target sequence (Q00987 whole entry, looked up): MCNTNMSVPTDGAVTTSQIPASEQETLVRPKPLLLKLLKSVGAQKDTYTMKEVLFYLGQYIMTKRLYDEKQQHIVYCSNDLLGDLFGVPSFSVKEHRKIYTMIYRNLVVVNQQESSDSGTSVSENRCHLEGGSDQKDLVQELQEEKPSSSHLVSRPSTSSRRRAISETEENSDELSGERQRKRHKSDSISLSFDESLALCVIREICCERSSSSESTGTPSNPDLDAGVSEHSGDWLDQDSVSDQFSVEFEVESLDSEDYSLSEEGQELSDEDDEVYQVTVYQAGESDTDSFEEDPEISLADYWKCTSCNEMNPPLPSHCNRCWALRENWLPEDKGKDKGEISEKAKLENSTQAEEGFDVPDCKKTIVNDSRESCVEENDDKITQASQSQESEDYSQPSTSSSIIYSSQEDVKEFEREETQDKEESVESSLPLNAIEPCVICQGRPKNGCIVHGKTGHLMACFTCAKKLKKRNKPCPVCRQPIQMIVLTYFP
HIF-2a conf: confirmation of HIF-2a inhibitors; shares compounds with HIF-2a block; 786-0 RCC cells, HIF-2a luciferase reporter luminescence, overnight; inhibition, % at 18.8 µM; hit rate 56% among 1,800;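 active = mean inhibition across four replicates of at least 40 percent at the single tested concentration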
HIF-1a cs: counter-screen for HIF-2a inhibitors: HIF-1a inhibition in MiaPaCa-2 cells; shares compounds with HIF-2a block; MiaPaCa-2 HIF-1a luciferase reporter, desferoxamine, overnight; inhibition, % at 18.8 µM; hit rate 72% among 1,800; AID 651589;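 active = mean inhibition of the reporter signal across four replicates at the single tested dose of 50% or more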
The depositor's hits bear a star; ? = inconclusive; / = not tested or not shown.

SMILES	KKLEB cytotox	CF NFkB inh	EWS-Fli block	PAX8 inh HTS	HIF-2a block	HIF-2a conf	HIF-1a cs	others
Oc1ccc2c3c1O[C@H]1c4[nH]c5c(c4CC4(O)C(C2)N(CC2CC2)CCC314)CC1(O)[C@H]2Cc3ccc(O)c4c3[C@@]1(CCN2CC1CC1)C5O4 (stereo partly specified)	/	/	-11	/	/	/	/
COc1ccc(CN2Cc3cnnn3-c3ccccc3C2c2ccccc2)cc1 (stereo unspecified)	-9	16	30	32	26	/	/
COC(=O)[C@@H]1[C@@H](CO)[C@@H]2Cn3c(ccc(-c4ccccc4)c3=O)[C@H]1N2C(=O)c1ccccc1F	/	/	4	/	/	/	/
CCCCCN1C(=O)c2cc(OC)ccc2[C@@]2(C(=O)OCC)Cc3cc(Cl)ccc3[C@@H]12	/	/	57*	16	80*	97*	105*
Cc1ccc(OC(=O)N(C)C[C@H]2OCc3ccccc3-c3c(n(C)c4ccccc34)C(=O)N([C@@H](C)CO)C[C@H]2C)cc1	/	/	3	13	/	/	/
c1ccc(-c2cc(-c3ccccc3)[n+](-c3ccccc3)c(-c3ccccc3)c2)cc1	-32	29	69*	96*	8	/	/	Mdm2 MdmX conf=102*
O=C1/C(=C/c2ccccc2)C[C@@]2(O)[C@H]3Cc4ccc(O)c5c4[C@@]2(CCN3CC2CC2)C1O5 (stereo partly specified)	0	76*	/	/	95*	/	/	Mdm2 MdmX conf=103*
N#Cc1cccc(-c2ccc([C@@H]3[C@@H](CO)N4CCCCN(C(=O)Cc5cccnc5)C[C@@H]34)cc2)c1	/	/	5	-5	/	/	/
Cc1ccccc1-n1c(/C=C/c2ccccn2)nc2ccccc2c1=O	4	2	-28	47	35	/	/
CC1CC(C)CC(C)C(O)C(C#N)=CC=CCC(C2CCCC2C(=O)O)OC(=O)CC(O)C(C)C1 (stereo unspecified)	-48	86*	47	102*	78*	76*	104*
CCOC(=O)[C@]12Cc3cc(Cl)ccc3[C@H]1N(CC(=O)OC)C(=O)c1ccccc12	/	/	/	/	81*	94*	104*
C[C@H]1O[C@@H](OC2CC[C@]3(C=O)[C@H]4CC[C@]5(C)[C@@H](C6=CC(=O)OC6)CC[C@]5(O)[C@@H]4CC[C@]3(O)C2)CC2OC(C)(C)OC21 (stereo partly specified)	-71*	93*	71*	108*	51*	33	103*
COC(=O)[C@H]1[C@H](CO)[C@H]2Cn3c(ccc(-c4cccc(OC)c4)c3=O)[C@@H]1N2CC1CC1	/	/	1	/	/	/	/
CC1=CC(O)C(O)C2(C)C1CC1OC(=O)CC3C(C)C(O)C(=O)C2C13CO (stereo unspecified)	12	-16	/	/	46*	36	-65
CCOC(=O)[C@]12Cc3cc(OC)ccc3[C@H]1N(C(C)C)C(=O)c1cc(OC)ccc12	/	/	16	5	52*	90*	96*
CCCCCCCCCCCCCCCC[N+](C)(C)C	30	75*	57*	93*	56*	42*	79*
COC(=O)C1=C(C(=O)OC)C2OC1c1cc3ccccc3cc12	-18	42	2	109*	86*	84*	59*
O=C(O)[C@H]1[C@H](CO)[C@H]2Cn3c(ccc(-c4ccncc4)c3=O)[C@@H]1N2S(=O)(=O)c1ccccc1F	/	/	3	/	/	/	/
COC(=O)[C@H]1[C@H](CO)[C@H]2Cn3c(ccc(C4=CCCCC4)c3=O)[C@@H]1N2Cc1ccccn1	/	/	5	/	/	/	/
N=C(N)c1c(O)n(C2CCCCC2)c(=O)n(C2CCCCC2)c1=O	-20	27	/	/	52*	24	97*
CCOC(=O)[C@]12Cc3cc(Cl)ccc3[C@H]1N(C1CCCCC1)C(=O)c1ccccc12	/	/	/	/	85*	97*	105*
Cc1ccc(-c2cc(-c3ccc(C)cc3)[n+](-c3ccc(C(=O)[O-])cc3)c(-c3ccc(C)cc3)c2)cc1	7	-5	-5	-3	-29	/	/
CC=Cc1ccc2n(c1=O)C[C@H]1[C@H](CO)[C@@H](C(=O)OC)[C@@H]2N1CC1CCCCC1 (mixture of isomers)	/	/	7	12	/	/	/
O=c1c2ccccc2nc(/C=C/c2ccc([N+](=O)[O-])o2)n1-c1ccc(O)cc1	1	12	84*	69*	67*	2	105*
